In ChEMBL document CHEMBL4513216, “Probing the Open Global Health Chemical Diversity Library for Multistage-Active Starting Points for Next-Generation Antimalarials” (ACS Infect Dis, 2020):
Among all 69,000 compounds or so, about 8,600 (12%) showed an effect of 50% or more. The sample as a whole holds a higher share of strong results than the screen did.

Each compound was assayed on Plasmodium berghei (assay: Screen against P. berghei liver stage (PbLuc), transformed with Luciferase, at 10uM). Settings: tested at 10 uM.
Assay type: functional, HepG2

Row | Structure (SMILES) | INHIBITION
1 | CS(=O)(=O)NCC1CCCN(C(=O)c2cc3ccccc3o2)C1 (centres undefined) | 57.8%
2 | Cc1ccc(NS(=O)(=O)c2ccc(C#N)cc2)c(CN(C)C)c1 | -33.5%
3 | CCCn1ncc(C(=O)NC2CCN(CC3CCCO3)CC2)c1C (centres undefined) | 34.4%
4 | CN(Cc1cccc(-n2cccn2)c1)Cc1cccs1 | -29%
5 | COc1cc(Cl)c(NC(=O)c2cc3c([nH]c2=O)CCCC3=O)cc1OC | 43.6%
6 | N#Cc1ccc(N2CCCC3(CCN(c4cncnc4)C3=O)C2)nc1 (centres undefined) | 65.7%
7 | CC(C)(C)n1cc(C2=CCN(CCN3CCCCCC3)CC2)cn1 | 0.734%
8 | C[C@H]1C[C@H]2CN(C(=O)c3ccncn3)CC[C@@H]2O1 | 35.8%
9 | CCC(C#N)NC(=O)CCNC(=O)C(C)(C)C (centres undefined) | -0.991%
10 | COc1ccccc1C1CNC(=O)c2nc(-c3nccn3C)[nH]c2C1 (centres undefined) | 55.7%
11 | COc1ccccc1OCCc1cc(C2CCNC2)n[nH]1 (centres undefined) | 41.2%
12 | N#CC(NC(=O)CNC(=O)c1ccccc1)c1ccsc1 (centres undefined) | 18.5%
13 | Cc1cc(=O)c2ccccc2n1CC1CCN(C(C)C)C1 (centres undefined) | 53.9%
14 | CCCc1noc(CN2CCN(CCO)CC2)n1 | 9.015%
15 | Cc1cn2nc(N3CCN(Cc4c(C)noc4C)CC3)sc2n1 | 58.5%
16 | CC(C)CNC(=O)c1cc(C2CC2)nc2c1c(C1CCCN1)nn2C (centres undefined) | 30%
17 | O=C(c1cscn1)N1CCC2(CN(Cc3ccncc3)C2)C1 | 24.9%
18 | Cc1noc(CCCC(=O)N(CCC(=O)O)Cc2ccc(F)c(F)c2)n1 | -13%
19 | O=S(=O)(NCc1ccccc1)Nc1cccc(Cn2cncn2)c1 | 47.2%
20 | COc1cccc(OCC2CCCN(Cc3ncc[nH]3)C2)c1 (centres undefined) | 22.6%
21 | CCOc1ccc2oc(-c3cn(C)nc3C)c(O)c(=O)c2c1 | 25.9%
22 | CN(C)c1ccc(C(=O)NCC2(O)CCOCC2)cc1 | -3.95%
23 | Cc1cncc(C(=O)N2CCC3(CC2)NC(=O)CC3c2ccccc2)c1 (centres undefined) | -3.88%
24 | Cc1cc(CN(CCO)c2ccccc2)on1 | 45.5%
25 | CC(=O)N1CCN(c2ccc(Cl)nn2)C(=O)C1 | 40.8%
26 | COCC(C)NC(=O)CN1CCCC1 (centres undefined) | -9.39%
27 | CCOc1ccc(Cl)c(C(=O)NCc2ccc(C(=O)NC)cc2)n1 | 14.7%
28 | CN(C)C[C@H]1OC[C@@H]2CCN(C(=O)Cc3cccs3)C[C@@H]21 | 13.7%
29 | COc1ccc(Cl)cc1CN(CC(N)=O)C(C)C | -6.04%
